Laboratory results reported in article PMC5540273 (PLoS ONE, 2017).

Legend:
Conditions in all cases: concentration: 1 μM, replicates: in singlicate; n = 1
EPHA1 = system: EPHA1
EPHA2 = system: EPHA2
EPHA3 = system: EPHA3
EPHA4 = system: EPHA4
EPHA5 = system: EPHA5
EPHA6 = system: EPHA6
EPHA7 = system: EPHA7
EPHA8 = system: EPHA8
EPHB1 = system: EPHB1
EPHB2 = system: EPHB2
EPHB3 = system: EPHB3
EPHB4 = system: EPHB4
EPHB6 = system: EPHB6
ERBB2 = system: ERBB2
ERBB3 = system: ERBB3
ERBB4 = system: ERBB4
ERK1 = system: T1, ERK1
T1 construct: gene MAPK3

ERK2 = system: T2, ERK2
T2 construct: gene MAPK1

ERK3 = system: T3, ERK3
T3 construct: gene MAPK6

ERK4 = system: T4, ERK4
T4 construct: gene MAPK4
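Note: KINOMEscan kinase panel screen.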

SMILES | %Inh (EPHA1) | %Inh (EPHA2) | %Inh (EPHA3) | %Inh (EPHA4) | %Inh (EPHA5) | %Inh (EPHA6) | %Inh (EPHA7) | %Inh (EPHA8) | %Inh (EPHB1) | %Inh (EPHB2) | %Inh (EPHB3) | %Inh (EPHB4) | %Inh (EPHB6) | %Inh (ERBB2) | %Inh (ERBB3) | %Inh (ERBB4) | %Inh (ERK1) | %Inh (ERK2) | %Inh (ERK3) | %Inh (ERK4)
COc1cc2ncn(-c3cc(OCc4ccncc4Br)c(C(N)=O)s3)c2cc1OC [GW854278] | 25% | 10% | 21% | 0% | 0% | 0% | 0% | 5% | 0% | 9% | 0% | 18% | 3% | 11% | 37% | 0% | 0% | 0% | 0% | 4%
Cc1ccc(-c2ccc3c(ccc4sc5c(c43)NC[C@@H](C)N=C5N(C)C)n2)cn1 | 0% | 0% | 0% | 0% | 0% | 0% | 0% | 0% | 0% | 0% | 0% | 0% | 15% | 8% | 0% | 3% | 0% | 0% | 1% | 14%
Cc1c(Cn2c(C)nn3c(=O)cc(N4CCO[C@H](C)C4)nc23)cccc1C(F)(F)F [GSK2373690] | 4% | 26% | 0% | 3% | 1% | 0% | 22% | 29% | 8% | 0% | 10% | 0% | 0% | 7% | 0% | 32% | 17% | 14% | 10% | 2%
CCS(=O)(=O)c1ccc(OC)c(Nc2ncc(-c3ccc(F)cc3)o2)c1.Cl [GW591947] | 0% | 0% | 0% | 0% | 0% | 0% | 0% | 1% | 11% | 64% | 0% | 0% | 0% | 13% | 0% | 0% | 8% | 7% | 13% | 21%
CN(C)c1cc(-c2ccc3c(N)n[nH]c3c2)nc(N)n1 [GSK2219329] | 15% | 0% | 4% | 8% | 0% | 0% | 0% | 3% | 14% | 0% | 9% | 13% | 3% | 25% | 0% | 30% | 15% | 0% | 11% | 0%
Cl.c1ccc(Cn2cnc3cc(Nc4ncnc5ccccc45)ccc32)cc1 [GW272142] | 4% | 0% | 0% | 12% | 0% | 10% | 0% | 10% | 0% | 0% | 12% | 13% | 80% | 38% | 0% | 33% | 0% | 0% | 19% | 0%
Cc1nnc(-c2ccc(C)c(-c3ccc(C(=O)O)cc3)c2)o1 [GW608005] | 0% | 0% | 0% | 18% | 0% | 9% | 0% | 0% | 8% | 0% | 6% | 5% | 0% | 36% | 0% | 76% | 0% | 0% | 0% | 0%
CCC(=O)c1c(-c2ccccc2)c2cc(Cl)ccc2c(=O)n1Cc1cc(S(C)(=O)=O)n(CC(N)=O)n1 | 0% | 15% | 0% | 0% | 0% | 0% | 0% | 0% | 0% | 0% | 0% | 0% | 15% | 39% | 0% | 0% | 0% | 0% | 0% | 0%
CCCNC(=O)Nc1ccc(Oc2ncnc3ccn(C)c23)cc1 | 0% | 0% | 0% | 3% | 12% | 8% | 0% | 0% | 1% | 20% | 0% | 0% | 5% | 33% | 1% | 4% | 0% | 0% | 2% | 0%
Cc1ccccc1COc1cc(-n2cnc3cc(Cl)ccc32)sc1C(N)=O [GW813349] | 9% | 6% | 0% | 0% | 0% | 0% | 0% | 0% | 14% | 19% | 0% | 10% | 17% | 14% | 54% | 0% | 1% | 0% | 0% | 0%
Nc1ncnc2c1ncn2-c1cccc2ccccc12 [SKF-97184] | 0% | 0% | 0% | 3% | 0% | 0% | 0% | 0% | 0% | 12% | 0% | 0% | 0% | 10% | 26% | 41% | 0% | 0% | 0% | 0%
COc1ccc(CNC(=O)NC2CCN(c3ccnc(Nc4ccc(F)cc4)n3)C2)cc1 (centres unmarked) [GSK1379706] | 0% | 7% | 17% | 8% | 0% | 0% | 1% | 16% | 16% | 30% | 6% | 16% | 30% | 41% | 47% | 2% | 6% | 14% | 14% | 0%
Nc1ncnc2c1ncn2-c1ccc(Cl)cc1 [AH2635] | 0% | 12% | 0% | 0% | 0% | 0% | 0% | 3% | 9% | 0% | 3% | 7% | 10% | 53% | 1% | 50% | 0% | 0% | 18% | 0%
Nc1n[nH]c2nnc(-c3ccccc3)c(-c3ccccc3)c12 [GW554060] | 15% | 6% | 0% | 12% | 0% | 28% | 0% | 10% | 9% | 0% | 43% | 8% | 17% | 27% | 16% | 32% | 0% | 0% | 3% | 0%
COc1ccc(-n2cnc3c(N)ncnc32)cc1 [SKF-97236] | 0% | 13% | 0% | 0% | 4% | 0% | 1% | 10% | 19% | 0% | 0% | 0% | 1% | 7% | 0% | 1% | 14% | 9% | 0% | 0%
C[C@@H]1CC[C@H](C(=O)NC2CCCCC2)CN1c1cc(-c2ccc3c(N)n[nH]c3c2)nc(N)n1 [GSK2291363] | 6% | 23% | 18% | 12% | 11% | 10% | 8% | 22% | 26% | 8% | 20% | 21% | 96.7% | 21% | 0% | 35% | 14% | 25% | 21% | 28%
Cc1cccc(-c2cc(-c3c[nH]nc3-c3ccccn3)ccn2)c1 [GW679395] | 38% | 7% | 0% | 22% | 0% | 13% | 0% | 13% | 33% | 17% | 25% | 22% | 74% | 19% | 0% | 36% | 0% | 0% | 0% | 19%
COC(=O)c1c(-c2ccccc2)c2cc(Br)ccc2c(=O)n1Cc1ccc(NC(=O)CCC(=O)O)cc1 | 24% | 0% | 4% | 12% | 7% | 31% | 5% | 12% | 5% | 7% | 19% | 13% | 14% | 57% | 0% | 0% | 0% | 29% | 3% | 3%
CCC(=O)c1c(-c2ccccc2)c2cc(Cl)ccc2c(=O)n1Cc1cc(S(C)(=O)=O)n(CC(F)F)n1 | 2% | 0% | 7% | 2% | 0% | 2% | 0% | 0% | 0% | 0% | 1% | 0% | 0% | 0% | 0% | 0% | 7% | 11% | 0% | 0%
COc1ccc(-c2cc3c(C)nc(N)nc3n([C@H]3CC[C@H](O)CC3)c2=O)cn1 | 12% | 8% | 0% | 0% | 0% | 0% | 0% | 0% | 0% | 0% | 0% | 0% | 4% | 0% | 0% | 0% | 0% | 0% | 0% | 5%
Fc1cccc(CSc2nnc(-c3ccc4c(c3)CCO4)o2)c1 | 0% | 0% | 13% | 0% | 7% | 0% | 10% | 11% | 9% | 23% | 0% | 0% | 14% | 59% | 8% | 0% | 5% | 30% | 21% | 0%
OCCCNc1nccc(-c2c(-c3cccc(C(F)(F)F)c3)nn3cc(C(F)(F)F)ccc23)n1 [GW630813] | 5% | 0% | 5% | 0% | 0% | 0% | 0% | 0% | 0% | 0% | 0% | 10% | 0% | 19% | 12% | 40% | 0% | 0% | 0% | 0%
